Among the data in ChEMBL document CHEMBL4808148, “HDAC6 screening dataset using tau-based substrate in an enzymatic assay yields selective inhibitors and activators” (2021) are inhibition values, retold here.

The campaign covered roughly 5,600 compounds. About 390 (7%) showed an effect of 50% or more. The list comes from a sample in which strong results are over-represented; it also holds similar structures and randomly drawn compounds.

Experiment [1] concerns the target T1, Protein deacetylase HDAC6 (Homo sapiens) (UniProt Q9UBN7).
T1 sequence (whole entry): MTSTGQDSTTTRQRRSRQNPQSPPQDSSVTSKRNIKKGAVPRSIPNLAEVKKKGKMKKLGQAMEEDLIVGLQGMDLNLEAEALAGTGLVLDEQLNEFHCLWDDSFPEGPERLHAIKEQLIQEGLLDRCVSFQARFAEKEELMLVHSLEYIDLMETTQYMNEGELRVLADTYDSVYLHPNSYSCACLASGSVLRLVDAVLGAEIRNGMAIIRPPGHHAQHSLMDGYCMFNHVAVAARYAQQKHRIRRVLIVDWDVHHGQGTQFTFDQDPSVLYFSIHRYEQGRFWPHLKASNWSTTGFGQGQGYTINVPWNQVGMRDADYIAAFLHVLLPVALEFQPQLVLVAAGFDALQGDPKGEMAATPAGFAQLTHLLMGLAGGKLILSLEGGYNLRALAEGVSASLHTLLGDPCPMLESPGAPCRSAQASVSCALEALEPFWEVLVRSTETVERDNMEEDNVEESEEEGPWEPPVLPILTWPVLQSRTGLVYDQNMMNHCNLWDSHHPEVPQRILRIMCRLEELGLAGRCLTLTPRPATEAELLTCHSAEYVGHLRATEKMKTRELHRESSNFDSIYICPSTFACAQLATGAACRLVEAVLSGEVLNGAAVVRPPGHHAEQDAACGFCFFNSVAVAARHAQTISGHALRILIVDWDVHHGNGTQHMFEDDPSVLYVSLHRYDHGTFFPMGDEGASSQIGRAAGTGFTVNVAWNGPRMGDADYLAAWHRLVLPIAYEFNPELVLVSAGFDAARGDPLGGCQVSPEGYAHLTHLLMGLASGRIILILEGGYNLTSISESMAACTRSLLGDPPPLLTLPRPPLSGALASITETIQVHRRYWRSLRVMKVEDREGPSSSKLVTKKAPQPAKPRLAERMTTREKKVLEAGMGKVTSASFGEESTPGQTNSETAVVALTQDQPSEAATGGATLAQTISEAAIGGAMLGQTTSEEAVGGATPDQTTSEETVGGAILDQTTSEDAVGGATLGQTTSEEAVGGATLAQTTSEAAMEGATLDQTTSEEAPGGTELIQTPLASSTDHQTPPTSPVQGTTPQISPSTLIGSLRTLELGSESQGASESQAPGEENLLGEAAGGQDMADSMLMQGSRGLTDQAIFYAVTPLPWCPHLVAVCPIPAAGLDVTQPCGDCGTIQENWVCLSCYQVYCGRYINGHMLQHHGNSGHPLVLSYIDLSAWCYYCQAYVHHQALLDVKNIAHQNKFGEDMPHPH
The settings on record: at 10 µM.

For experiment [2], the target named is Protein deacetylase HDAC6 (Homo sapiens) (UniProt Q9UBN7). The settings on record: at 10 µM. This is another data set of the same source.

On to `N=C(N)Nc1ccc(C(=O)Oc2ccc3cc(C(=N)N)ccc3c2)cc1`, for which the inhibition in experiment [1] is 29.9%.
On the same count and under the same terms, the same measure for `COc1ccc(C2CNC(=O)NC2)cc1O[C@H]1C[C@@H]2CC[C@H]1C2`: 6.99%; for `O=C1N[C@@H]2[C@@H](O)[C@@H](O)[C@H](O)[C@@H](CO)N2C1=O`: -6.81%; for `OC[C@H]1O[C@H](O)C[C@@H](O)[C@@H]1O`: -3.53%.
Same read-out and setting: the same measure for `COc1cc(OC)nc(O[C@H](C(=O)O)C(OC)(c2ccccc2)c2ccccc2)n1`: -2.76%.
On the same count and under the same terms, the same measure for `CN[C@H]1C[C@@H](N)[C@H](O)[C@@H](O[C@@H]2O[C@H](CO)[C@H](O)[C@@H]3OC4(O[C@H]23)O[C@H]([C@@H](N)CO)[C@H](O)[C@H](O)[C@H]4O)[C@@H]1O` (some centres undefined): 6.11%; for `CCCOC(=O)c1ccccc1`: 8.38%.
On to `O=C(c1ccc(OCCCc2c[nH]cn2)cc1)C1CC1`, for which the inhibition in experiment [1] worked out at 70.7%.
The same measure, in the same setting: the value for `CS(=O)(=O)c1ccc(Cn2c3c(c4cc(F)cc(F)c42)CCCC3CC(=O)O)cc1` (centres undefined) was -7.09%; that for `O=C(O)CCc1ccc(NCc2cccc3c2CCCN3CCOc2ccccc2)cc1F` was 8.07%; that for `N#CCC(=O)c1ccccc1` was 19.1%.
Turning to `CCOCOC[C@H](C[C@H](C)C(=O)NO)NC(=O)c1ccc(Oc2ccccc2)cc1`, in experiment [1], the inhibition was 25.9%.
Same read-out and setting: the same measure for `CCOC(=O)c1ccc(-c2ccc(OC(=O)N(C)Cc3cccc(-c4ccncc4)c3)cc2)cc1`: 5%; for `CC(CNC1CCCCC1)OC(=O)c1ccccc1` (centres undefined): 34.8%.
`COc1cc(OC)cc(-c2ccc3c(-c4ccc(F)cc4)n[nH]c3n2)c1`: the inhibition in experiment [1] came to 81.7%.
Same read-out and setting: the same measure for `CCCCCCOc1nsnc1C1=CCCN(C)C1`: 21.1%; for `O=C(O)CCCCCCCCCCCCCCc1ccc(I)cc1`: 21.6%; for `CC(C)(C)c1cc(C(C)(C)C)c2c(c1)C(O)(C(F)(F)F)C(=O)O2` (racemic): -6.8%.
Still for that read-out and setting: the value for `CC1(O)C(O)C(CO)OC1n1ccc(N)nc1=O` (centres undefined) was 50.8%; that for `CC(C)C(=O)OCC(=O)[C@@]12O[C@H](C3CCCCC3)O[C@@H]1C[C@H]1[C@@H]3CCC4=CC(=O)C=C[C@]4(C)[C@H]3[C@@H](O)C[C@@]12C` was 7.25%; that for `C[C@]12CCC(=O)C=C1CC[C@@H]1[C@@H]2[C@@H](O)C[C@]2(C)C(=O)CC[C@@H]12` was -0.5%.
As for ESCIN, CHEMBL4594473, the inhibition in experiment [2] was 3.89%.
With `CCOC(=O)C(=O)Nc1cccc(OC)c1C(N)=O`, the inhibition in experiment [1] is 24.8%.
`CC(=O)OC[C@H]1O[C@@](COC(C)=O)(O[C@H]2O[C@H](COC(C)=O)[C@@H](OC(C)=O)[C@H](OC(C)=O)[C@H]2OC(C)=O)[C@@H](OC(C)=O)[C@@H]1OC(C)=O`: in experiment [1], the inhibition was 102%.
The same measure, in the same setting: the same measure for `Cc1cc2sc(NC(=O)Cc3ccccc3)nc2cc1Cl`: 19.7%; for `O=C1c2ccccc2C(=O)c2ccccc21`: 44.4%; for `Brc1ccc(NC2C3CC4CC(C3)CC2C4)cc1` (centres undefined): 5.83%.
For `CSCC[C@H](NC(=O)[C@H](Cc1ccccc1)NC(=O)CNC(=O)CNC(=O)[C@@H](N)Cc1ccc(O)cc1)C(=O)O`, in experiment [1], the inhibition was determined as -7.67%.
Same read-out and setting: the same measure for `O=C(OCC(COC(=O)c1cccnc1)(COC(=O)c1cccnc1)COC(=O)c1cccnc1)c1cccnc1`: 7.98%.
The same measure, in the same setting: the value for `NC(=O)CN1C=CCC(C(N)=O)=C1` was -1.44%.
Regarding VANADATE ION, CHEMBL1163564, the inhibition in experiment [2] stood at 8.48%.
Same read-out and setting: the value for GADOTERIDOL, CHEMBL1200593 was -7.04%.
Same read-out and setting: the same measure for PHENYLMERCURIC ACETATE, CHEMBL1333953: 113%.
As for `Nc1nc(Nc2ccc3c(c2)CC[C@@H](N2CCCC2)CC3)nn1-c1cc2c(nn1)-c1ccccc1CCC2`, the inhibition in experiment [1] stood at 2.38%.
The same measure, in the same setting: the same measure for `CC(C)Cc1ccc(C(C)C(=O)NCCO)cc1` (centres undefined): 5.6%.
Same read-out and setting: the same measure for `CCn1c(=O)n(C2=C(CO)CN(CC3CCCCCCC3)CC2)c2ccccc21`: -8.59%.
Same read-out and setting: the value for `Oc1cccc(Nc2ccc(Nc3cccc(O)c3)nn2)c1` was 79.8%; that for `CCCCCCCCCCCCCCCCCC(=O)OC[C@@H](O)[C@H]1OC[C@H](O)[C@H]1O` was 1.06%.
Regarding `O=C(COc1ccc(Cl)cc1)N[C@H]1CC[C@H](NC(=O)COc2ccc(Cl)cc2)CC1`, the inhibition in experiment [1] is -5.96%.
On the same count and under the same terms, the same measure for `c1ccc(CNc2ncnc3[nH]cnc23)cc1`: 3.46%; for `CC(=O)Nc1ccc(C(=O)NC(C)(C)C)cc1`: 9.15%.
Still for that read-out and setting: the same measure for `c1ccc(-c2cnn3cc(-c4ccc(OCCN5CCOCC5)cc4)cnc23)cc1`: 92.3%; for `Nc1ccn([C@H]2CO[C@@H](CO)S2)c(=O)n1`: 9.97%; for `O=C(NNc1ccccc1)c1ccncc1`: 19%.
Same read-out and setting: the value for `C[C@@H](C(=O)O)c1ccc(-c2ccccc2)c(F)c1` was 0.12%; that for `CCN1C[C@H](C)n2c(c(O)c3c(=O)n(Cc4ccc(F)c(Cl)c4)nc(C(=O)NC)c32)C1=O` was 19.2%.
Take `CC(=O)c1ccc2c(c1)N(CCCN(C)C)c1ccccc1S2`: the inhibition in experiment [1] stood at 43.7%.
The same measure, in the same setting: the same measure for `NC(=O)c1ncn([C@@H]2O[C@H](CO)[C@@H](O)[C@H]2O)n1`: -7.83%.
Same read-out and setting: the same measure for `CN(C)CCC=C1c2ccccc2CCc2ccccc21`: 60.4%.

Usually inhibition stands for the change of the read-out against control, counted positive when it falls.
